Molecules are shown by their SMILES. Inconclusive results are not listed. Active and inactive are the calls of the source. How the source made its calls, unless noted: active means hit-call score of the fitted dose curve at least 0.9, where 1 is the maximum; inconclusive means response in the unintended direction; inactive means score below 0.9. Peptide text beside a SMILES is read from it.

The nature of experiment [1]: CCTE_Deisenroth_H295R-HTRF_384WELL_ESTRADIOL: CCTE's H295R-HTRF Assay Evaluation of Estradiol Concentration, Deisenroth Lab (AID 2284361; active means hit-call score of the fitted dose curve at least 0.9, where 1 is the maximum; inactive means score below 0.9). The conditions noted are these: actives raise or lower the signal. The method, boiled down: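 H295R cells exposed 48 h to chemicals at 0.001 - 100 uM final (nine points, triplicate); estradiol in conditioned medium measured by HTRF immunoassay, fitted bidirectionally versus DMSO. Viability by CellTiter-Glo on same plates.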

Experiment [2] in a line: CCTE_Deisenroth_H295R-HTRF_384WELL_TESTOSTERONE: CCTE's H295R-HTRF Assay Evaluation of Testosterone Concentration, Deisenroth Lab (AID 2284373; active means hit-call score of the fitted dose curve at least 0.9, where 1 is the maximum; inactive means score below 0.9). The conditions noted are these: actives raise or lower the signal. An outline of the steps:
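Secreted testosterone was quantified by HTRF immunoassay of medium from human adrenocortical H295R cells after 48 h chemical exposure at 0.001–100 uM final. Gain or loss was fitted against DMSO. ATP-based viability was read on matched wells, five experimental replicates.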

The nature of experiment [3]: CCTE_Deisenroth_H295R-HTRF_384WELL_CTOX: Cytotoxicity Assessment in CCTE's H295R-HTRF Assay, Deisenroth Lab (AID 2284380). An outline of the steps: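 H295R adrenocortical carcinoma cells plated 24 h, then exposed 48 h to nine-point series 0.001–100 uM final, triplicate, n=5. ATP measured by CellTiter-Glo 2.0 luminescence on same plates after medium collection; loss versus DMSO.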

The nature of experiment [4]: CCTE_Mundy_HCI_iCellGluta_NOG_NeuriteCount: CCTE's Neurite Outgrowth Assay in iCellGluta cells for Neurite Count, Mundy Lab (AID 2284342).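 Further: chemical exposure about 48 hours starting 2 hours after plating.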
The subject of the next experiment is SERPINA7 (gene 6906). Put plainly: CCTE_GLTED_hTBG: CCTE's human Thyroxine-binding Globulin (TBG) Inhibition Assay, Great Lakes Toxicology and Ecology Division (GLTED) Lab (AID 2284343).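 Further: active chemicals lower fluorescence versus DMSO baseline by displacing probe.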 The method, boiled down:
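hTBG + test chem, 2 h; ANSA probe displacement; fluorescence readout ex380/em475; DMSO = neg ctrl/baseline; cell-free.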

Experiment [5] in a line: IUF_NPC1_cytotoxicity_72hr: Cytotoxicity Assessment at 72 hours in the Leibniz Research Institute for Environmental Medicine (IUF) Neural Progenitor Cell Proliferation Assay (NPC1) (AID 2284332).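 Further: rising LDH signal means more cytotoxicity.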 An outline of the steps: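 Spheres of primary human neural progenitors are plated one per well on day 0 in growth-factor medium and dosed at once. After three days at 37C, supernatant LDH is measured fluorimetrically via resazurin reduction.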

The nature of experiment [6]: CCTE_Mundy_HCI_iCellGluta_NOG_NeuronCount: CCTE's Neurite Outgrowth Assay in iCellGluta cells for Neuron Count, Mundy Lab (AID 2284340).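 Further: cells fixed about 48 h after compound addition.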 The method, boiled down:
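Neuron count read by automated high-content imaging of Hoechst 33342 and betaIII-tubulin/Alexa Fluor-488 labelling in human iPSC glutamatergic neurons. Activity fitted relative to DMSO.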

Experiment [7] is described as follows: Tanguay_ZF_120hpf_MO24: Oregon State University Tanguay Lab 24 Hour Post-fertilization zebrafish Assay for Mortality (AID 2284389; active means hit-call score of the fitted dose curve at least 0.9, where 1 is the maximum; inactive means score below 0.9). The method, boiled down:
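Dechorionated wild-type zebrafish embryos, 1 per well, statically exposed from 6 hpf at 28C, 0.64% DMSO final. Mortality scored as binary present/absent at 24 hpf by brightfield microscopy, relative to DMSO.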

Experiment [8] can be described thus: Tanguay_ZF_120hpf_DP24: Oregon State University Tanguay Lab 24 Hour Post-fertilization zebrafish Assay for Delayed Development (AID 2284390; active means hit-call score of the fitted dose curve at least 0.9, where 1 is the maximum; inactive means score below 0.9). The method, boiled down: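 Dechorionated 5D wild-type zebrafish embryos exposed statically from 6 hpf, one per well, 0.64% DMSO final, 28 C, sealed and dark. Developmental progression scored at 24 hpf by brightfield as binary present/absent; dead embryos excluded.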

The nature of experiment [9]: Tanguay_ZF_120hpf_CRAN: Oregon State University Tanguay Lab 120 Hour Post-fertilization zebrafish Assay for Craniofacial Malformation (AID 2284397; active means hit-call score of the fitted dose curve at least 0.9, where 1 is the maximum; inactive means score below 0.9). The method, boiled down:
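Dechorionated Tropical 5D wild-type zebrafish embryos, one per well, were statically exposed from 6 to 120 hpf at 28C in 0.64% DMSO, with 5uM trimethyltin chloride as positive control. Craniofacial malformation was scored present/absent by brightfield microscopy, relative to DMSO.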

Experiment [10] is described as follows: Tanguay_ZF_120hpf_AXIS: Oregon State University Tanguay Lab 120 Hour Post-fertilization zebrafish Assay for Axial Malformation (AID 2284398; active means hit-call score of the fitted dose curve at least 0.9, where 1 is the maximum; inactive means score below 0.9). The method, boiled down:
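Dechorionated 5D wild-type zebrafish embryos exposed statically, one per well, from 6 to 120 hpf at 28C, 0.64% DMSO. Axial malformation scored as present/absent by brightfield microscopy at 120 hpf; dead embryos not scored.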

Experiment [11] in a line: Tanguay_ZF_120hpf_MORT: Oregon State University Tanguay Lab 120 Hour Post-fertilization zebrafish Assay for Mortality (AID 2284399; active means hit-call score of the fitted dose curve at least 0.9, where 1 is the maximum; inactive means score below 0.9). The method, boiled down:
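Dechorionated wild-type Tropical 5D zebrafish embryos, one per well from 6 hpf, static exposure to 120 hpf at 28C in sealed dark plates, 0.64% DMSO final. Mortality scored as binary by brightfield at 24 and 120 hpf.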

Experiment [12] in a line: Tanguay_ZF_120hpf_EDEM: Oregon State University Tanguay Lab 120 Hour Post-fertilization zebrafish Assay for Edema Malformation (AID 2284400; active means hit-call score of the fitted dose curve at least 0.9, where 1 is the maximum; inactive means score below 0.9). An outline of the steps: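 Dechorionated Tropical 5D wild-type embryos, one per well, statically exposed from 6 to 120 hpf at 28C in 0.64% DMSO. Edema scored present/absent by brightfield microscopy at 120 hpf; dead embryos not scored; fit versus DMSO.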

Experiment [13] is described as follows: Tanguay_ZF_120hpf_BRN: Oregon State University Tanguay Lab 120 Hour Post-fertilization zebrafish Assay for Brain Region Malformation (AID 2284402; active means hit-call score of the fitted dose curve at least 0.9, where 1 is the maximum; inactive means score below 0.9). An outline of the steps:
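Dechorionated wild-type Tropical 5D zebrafish embryos exposed statically from 6 to 120 hpf at 28C, one per well, 0.64% DMSO final. Brain malformation scored at 120 hpf by brightfield as present/absent; dead embryos not scored.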

Experiment [14] in a line: Tanguay_ZF_120hpf_TCHR: Oregon State University Tanguay Lab 120 Hour Post-fertilization zebrafish Assay for Touch Responsive (AID 2284403; active means hit-call score of the fitted dose curve at least 0.9, where 1 is the maximum; inactive means score below 0.9). An outline of the steps:
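Dechorionated Tropical 5D wild-type zebrafish embryos, one per well from 6 hpf, were statically exposed to 120 hpf at 28 °C (0.64% DMSO). Touch response was scored present/absent at 120 hpf and not scored in dead larvae.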

Experiment [15] can be described thus: Tanguay_ZF_120hpf_ANY: Oregon State University Tanguay Lab 120 Hour Post-fertilization zebrafish Assay for Any Mortality and Malformation (AID 2284404; active means hit-call score of the fitted dose curve at least 0.9, where 1 is the maximum; inactive means score below 0.9). An outline of the steps: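 Dechorionated Tropical 5D wild-type embryos, one per well from 6 hpf, static exposure in sealed, dark plates at 28C until 120 hpf, 0.64% DMSO final. Brightfield scoring of mortality and malformations as binary presence/absence, pooling 13 morphology endpoints.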

Experiment [16] can be described thus: CCTE_Padilla_ZF_Score.Craniofacial: CCTE's 144 Hour Post-fertilization zebrafish Assay Score for Craniofacial Malformation, Padilla Lab (AID 2284405; active means hit-call score of the fitted dose curve at least 0.9, where 1 is the maximum; inactive means score below 0.9). The method, boiled down:
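Wild-type zebrafish embryos (with chorions), one per well in 10% Hanks', were dosed at 6–8 hpf in sealed plates and kept at 26C. They were rinsed at 5 dpf. At 6 dpf two blinded assessors scored craniofacial malformations by brightfield stereomicroscopy.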

A short description of experiment [17]: CCTE_Padilla_ZF_Score.Edema: CCTE's 144 Hour Post-fertilization zebrafish Assay Score for Edema Malformation, Padilla Lab (AID 2284406; active means hit-call score of the fitted dose curve at least 0.9, where 1 is the maximum; inactive means score below 0.9). The method, boiled down: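 Wild-type zebrafish embryos, one per well in Hanks' solution, dosed at 6-8 hpf, sealed and reared at 26C on a 14:10 h cycle; rinsed on 5 dpf. At 6 dpf, blinded assessors scored edema by stereomicroscopy.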

Experiment [18] has as its system SRY-box transcription factor 17 (SOX17) Protein Expression, Deisenroth Lab, SOX17 (gene 64321). The experiment is described as follows: CCTE_Deisenroth_DEVTOX-GLR_legacy_Sox17: (Legacy) CCTE's DevTox GLR-Endo Assay Evaluation of SRY-box transcription factor 17 (SOX17) Protein Expression, Deisenroth Lab (AID 2284341; active means hit-call score of the fitted dose curve at least 0.9, where 1 is the maximum; inactive means score below 0.9). The conditions noted are these: actives raise or lower the signal. The method, boiled down: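 Percent SOX17-positive cells, scored by high-content imaging as mean intensity exceeding pluripotent-control median by 5x BMAD, divided by cell count. Human RUES2-GLR endoderm differentiation, 48 h, two exposures 24 h apart, 1 nM–200 uM; DMSO-referenced bidirectional fitting.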

The subject of experiment [19] is SRY-box transcription factor 2 (SOX2) Protein Expression, Deisenroth Lab, SOX2 (gene 6657). Put plainly: CCTE_Deisenroth_DEVTOX-GLR_legacy_Sox2: (Legacy) CCTE's DevTox GLR-Endo Assay Evaluation of SRY-box transcription factor 2 (SOX2) Protein Expression, Deisenroth Lab (AID 2284346; active means hit-call score of the fitted dose curve at least 0.9, where 1 is the maximum; inactive means score below 0.9). An outline of the steps: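 RUES2-GLR human pluripotent cells seeded 24 h, then differentiated 48 h in defined media with two chemical doses 24 h apart (10-point, 1 nM–200 uM). Fixed, nuclear-stained, imaged; % Sox2+ cells (>5x BMAD over endoderm control median), DMSO-subtracted, fitted upward.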

In the case of `C=C[C@@]1(C)CC(=O)[C@]2(O)[C@@]3(C)[C@@H](O)CCC(C)(C)[C@@H]3[C@H](O)[C@H](OC(C)=O)[C@@]2(C)O1`, the results for the AC50 in experiment [1] and in [2] were 3.68 µM (active) and 566 nM (active), respectively. Further, in experiment [3], the molecule was classed as inactive.

For `Cc1noc(NS(=O)(=O)c2ccc(N)cc2)c1C`, the molecule was called inactive in [4].

As for `COc1ccc(C(=O)c2ccccc2)c(O)c1`, the AC50 in the experiment with SERPINA7 (gene 6906) was 7.45 µM (active).

Turning to `COc1ccc(-c2coc3cc(O)cc(O)c3c2=O)cc1`, the AC50 in the experiment on SERPINA7 (gene 6906) is 23 µM (active).

Consider `CCCCCCCOC(=O)c1ccc(O)cc1`, for which the AC50 in the experiment on SERPINA7 (gene 6906) was 10.6 µM (active).

Regarding `CCCCCC[C@@H](O)C/C=C\CCCCCCCC(=O)OCC(O)CO` (stereo partly drawn), the AC50 with SERPINA7 (gene 6906) was 26.9 µM (active).

In the case of `CC(CCC(=O)O)(c1ccc(O)cc1)c1ccc(O)cc1`, the AC50 with SERPINA7 (gene 6906) was 37.7 µM (active).

In the case of `CCCCNS(=O)(=O)c1ccccc1`, the outcome in experiment [5], in experiment [6] and in [4] was inactive.

For `Oc1ccc(-c2ccccc2)c(Cl)c1`, in the experiment on SERPINA7 (gene 6906), the AC50 is 15.4 µM (active).

Take `Cc1ccc(C)c(OCCCC(C)(C)C(=O)O)c1`: the AC50 in the experiment with SERPINA7 (gene 6906) was 27 µM (active).

Turning to `Cc1ccc([N+](=O)[O-])cc1N`, the AC50 with SERPINA7 (gene 6906) is 50 µM (active).

Regarding `CCCCNS(=O)(=O)c1ccc(C)cc1`, the AC50 in the experiment on SERPINA7 (gene 6906) was 21.4 µM (active).

As to `CC1=NN(c2ccc(S(=O)(=O)O)cc2)C(=O)C1N=Nc1ccccc1` (stereo not drawn), the half-maximal activity concentration (AC50) in the experiment with SERPINA7 (gene 6906) was 27.3 µM (active).

With `CCCCOCCOC(=O)COc1ccc(Cl)cc1Cl`, the AC50 in the experiment on SERPINA7 (gene 6906) was 12.7 µM (active).

In the case of `C[N+](C)(C)CCCNS(=O)(=O)C(F)(F)C(F)(F)C(F)(F)C(F)(F)C(F)(F)C(F)(F)C(F)(F)C(F)(F)F`, the call in experiment [7], in experiment [10], in experiment [11], in [13], in [14] and in [16] was inactive. Also, the result in [17] was inactive. Besides, the AC50 was 89.2 µM (active) in experiment [8], 70.4 µM (active) in experiment [9], 67.1 µM (active) in [12] and 80 µM (active) in [15].

On to `CCOC(=O)C1=NOC(c2ccccc2)(c2ccccc2)C1`, for which the AC50 in the experiment on SERPINA7 (gene 6906) is 2.68 µM (active).

Turning to `O=C(O)C(F)(F)C(F)(F)C(F)(F)C(F)(F)C(=O)O`, the call in experiment [6], in experiment [4], in [7], in [8], in experiment [9] and in experiment [10] was inactive. The call in experiment [11], in experiment [12], in [13], in experiment [14], in experiment [15] and in experiment [16] was inactive. Moreover, the molecule was classed as inactive in experiment [17].

With `O=S(=O)(O)c1ccc(N=Nc2c(O)ccc3ccccc23)cc1`, the AC50 in the experiment on SERPINA7 (gene 6906) is 19 µM (active).

With `O=C(Oc1ccccc1)c1ccccc1O`, the AC50 in the experiment on SERPINA7 (gene 6906) is 2.52 µM (active).

With `Oc1ccccc1Cc1ccccc1O`, in the experiment on SERPINA7 (gene 6906), the AC50 is 8.67 µM (active).

For the molecule `CC1(C)[C@@H]2CC[C@@]1(C)C(=O)C2`, the call in [18] and in experiment [19] was inactive.

As for `CC(C)(c1ccccc1)c1ccc(Nc2ccc(C(C)(C)c3ccccc3)cc2)cc1`, the AC50 with SERPINA7 (gene 6906) was 25.2 µM (active).

With `Cc1c(C(=O)c2c[nH]n(C)c2=O)ccc(S(C)(=O)=O)c1C1=NOCC1`, the molecule was called inactive in experiment [5], in experiment [6] and in [4].

As for `CCCCCCCCCCCCc1ccc(O)cc1`, the AC50 in the experiment with SERPINA7 (gene 6906) was 6.15 µM (active).

With `CC(C)(C)NC(=O)[C@H]1CC[C@H]2[C@@H]3CC[C@H]4NC(=O)C=C[C@]4(C)[C@H]3CC[C@]12C`, the molecule was classed as inactive in experiment [1], in experiment [2] and in experiment [3].

On to `COC(=O)[C@H](Cc1ccccc1)NC(=O)[C@@H](N)CC(=O)O` (H-Asp-Phe-OMe), for which the molecule was classed as inactive in experiment [6] and in experiment [4].

Consider `N#Cc1ccc(C(c2ccc(C#N)cc2)n2cncn2)cc1`, for which the result in [1], in experiment [2] and in experiment [3] was inactive.

As for `O=C(OCCc1ccccc1)c1ccccc1`, the AC50 with SERPINA7 (gene 6906) is 22.6 µM (active).

As for `COc1cc(O)c(C(=O)c2ccccc2)cc1S(=O)(=O)O`, the AC50 in the experiment on SERPINA7 (gene 6906) is 29.8 µM (active).

The values above are taken from PubChem BioAssay (EPA / NIEHS).
